The values that follow come from PubChem BioAssay (NCI).

Molecules are shown by their SMILES. “And” between values parts separate entries of the source, which are not always exact repeats. Equal entries are not always repeated. This is part of a sample that, as a whole, favours compounds with a hit. Of some 83,000 tested, about 20% had one in any assay.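 Interpretation: 100, growth as untreated; towards 0, rising growth inhibition; 0, no net growth; 0 to -100, cell death. Compounds scoring below 10 were considered active.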 The source made the active and inactive calls.

In the assay the test system is MDA-MB-468 breast. As to the kind of experiment: NCI-60 one-dose screen, 48 h (100 = growth as untreated, 0 = no growth, -100 = all killed). The note with it: 10 µM unless noted.
As to `COc1ccc(/C=C2\Oc3cc(OCCN4CCCC4)ccc3C2=O)c(OC)c1`, the growth is 86.5% (inactive).
The value for `COc1ccc(/C=C(/c2ccccc2)[N+](=O)[O-])cc1` was -77.6% (active); that for `O=C1NC(=O)/C(=C/c2ccc(OCc3cc4ccccc4nc3Cl)cc2)S1` was 92% (inactive).
On to `COc1cc(C2CC(=O)Nc3c2cc(Br)c2ccccc32)cc(Br)c1OC` (stereo not given), for which the growth is 3.67% (active).
As for `CCCCCCCCCC[C@@H](C)[C@@H]1CC(=O)N[C@H]([C@@H](C)O)C(=O)N[C@@H](C)C(=O)N[C@H](C)C(=O)N[C@@H](CCC(N)=O)C(=O)N[C@H](Cc2ccc(O)cc2)C(=O)N[C@@H](C(C)CC)C(=O)O1` (stereo not given in full), the growth is 2.46% (active).
The value for `CN(C)c1ccc(-c2cc(-c3ccc(Nc4nc(Nc5ccccc5)nc(Nc5ccc(Cl)cc5)n4)cc3)nc(N)n2)cc1` was 74.3% (inactive); that for `O=S(=O)(Nc1cccc2ccccc12)c1ccc(-c2cnc(C3CC3)o2)cc1` was 0.881% (active); that for `CCc1c(C)c2cc3nc(NCc4ccccc4)oc3c(C)c2oc1=O` was 68.2% (inactive).
Turning to `COc1ccc(C2NCCc3c2[nH]c2ccccc32)cc1CN1CCN(c2ccc(F)cc2)CC1` (stereo not given), the growth is 49% (inactive).
The value for `COc1ccc(CC(C)=C(c2ccc(OCCN3CCCC3)cc2)c2ccc(OCCN3CCCC3)cc2)cc1` was -85.2% (active); that for `COc1cccc(-c2nc3occn3c2-c2ccnc(NCCNS(=O)(=O)c3cccc4ccccc34)n2)c1` was 98.1% (inactive).
In the case of `c1ccc(-c2nnc(-c3c[nH]c4ncccc34)s2)cc1`, the growth was 79.9% (inactive).
The value for `Nc1ccc(O)c(C(=O)O)c1` was 73.1% (inactive) and 9.23% (active) and 98.8% (inactive).
For `CCCCC1CCCCN1C(=O)OCC` (stereo not given) the value was 114% (inactive).
The value for `O=C(O)c1ccc(-n2cc(CNc3cccc(Cl)c3)c(-c3ccc(F)cc3)n2)cc1` was 109% (inactive); that for `COc1ccc(N2CCN(C3=C(Cl)C(=O)C(C)=C(C)C3=O)CC2)cc1` was 74.1% (inactive); that for `BrC1CC(Br)c2c1c1c(c3c2C(Br)CC3Br)C(Br)CC1Br` (stereo not given) was 79% (inactive).
With `CC[N+](CC)=c1ccc2nc3c(cc(N)c4ccccc43)oc-2c1`, the growth is -5.04% (active).
The value for `CC(C)C1(C(C)C)NC(=O)NC1=O` was 101% (inactive); that for `O=c1cc(Cc2ccc([N+](=O)[O-])cc2)[nH]c(=O)[nH]1` was 105% (inactive).
`COC(=O)[C@@H](C)CNS(=O)(=O)N(c1cc(C(F)(F)F)cc(C(F)(F)F)c1)C1CCN(Cc2ccc(F)cc2)CC1`: the growth is 23.6% (inactive).
`CCN(CC)CC(=O)Nc1c(C)cc(C(=O)NN)cc1C`: the growth is 107% (inactive).
For `Cc1ccc(NC(=O)C2CCC(CN3CCN(C)CC3)CC2)cc1Nc1nccc(-c2cccnc2)n1` (stereo not given) the value was 94.8% (inactive); for `O=C(CNCCN1CCOCC1)N1c2cccc3cccc(c23)N(C(=O)CNCCN2CCOCC2)C1c1cn(-c2ccccc2)nc1-c1cccc([N+](=O)[O-])c1`, 35.8% (inactive); for `O=C(O)C(O)C(O)C(=O)O.[NH-]C1CCCCC1[NH-].[Pt+2]` (stereo not given), 95.5% (inactive).
With `COc1ccc(/C=C/C(=O)c2ccc(NC(=O)CSc3nnc(-c4ccc(Cl)cc4)n3-c3ccccc3)cc2)cc1`, the growth is 94.8% (inactive).
For `CCCn1c(=S)sc2c1nc(C)n1c(Nc3ccccc3)nnc21` the value was 51.5% (inactive); for `Oc1ccc(-c2nc(-c3ccc4oc5ccc(-c6[nH]c(-c7ccc(O)cc7)nc6-c6ccccc6)cc5c4c3)c(-c3ccccc3)[nH]2)cc1`, 6.14% (active); for `CN(C)c1ccc(/C=C2\C=C(c3ccccc3)N(CCc3ccccc3)C2=O)cc1`, 98.2% (inactive).
For `O=[N+]([O-])CC(O)c1ccccc1` (stereo not given) the value was 98.7% (inactive); for `CCCOC(=O)C(O)c1ccccc1` (stereo not given), 102% (inactive).
As to `CCN(CC)CCCC(Nc1c2ccc(Cl)cc2nc2ccc(OC)cc12)c1ccc(F)cc1` (stereo not given), the growth was 90.5% (inactive).
The value for `Cc1ncc(C(=O)Nc2ccc(CN3CCN(C)CC3)c(C(F)(F)F)c2)cc1C#Cc1cnc(NC2CC2)c2ncccc12` was 32% (inactive); that for `O=C(CC(C(=O)c1ccccc1)N1CCN(Cc2ccccc2)CC1)c1ccccc1` (stereo not given) was 70.1% (inactive).
For `O=C(/C=C/C=C/c1c(C2CC2)nc2ccccc2c1-c1ccc(F)cc1)c1cccs1` the value was 4.94% (active).
For `C=C(C)[C@@H]1CC[C@]2(C(=O)N3CCN(C)CC3)CC[C@]3(C)[C@H](CC[C@@H]4[C@@]5(C)C/C(=C/c6ccco6)C(=O)C(C)(C)[C@@H]5CC[C@]43C)[C@@H]12` the value was 64.6% (inactive); for `Oc1ccc2cc(Br)ccc2c1-c1c(O)ccc2cc(Br)ccc12`, 90.9% (inactive); for `OC(c1cc(-c2ccccc2)nc2ccc(Cl)cc12)C1CCCCN1` (stereo not given), -17.1% (active).
`Cc1cc(N2CCCC2)nc(N(CCCNc2ccnc3cc(Cl)ccc23)Cc2ccc3c(c2)OCO3)n1`: the growth was -47.4% (active).
In the case of `CN(C)CCOc1ccc(-c2nc3sccn3c2-c2ccnc(S(C)(=O)=O)n2)cc1`, the growth was 98.8% (inactive).
